Assay results reported in PubChem BioAssay (NCI).
This is part of a sample that, as a whole, favours compounds with a hit. Of some 79,000 tested, about 15% had one in any assay. The source made the active and inactive calls. Cut-off read from the data, not from the text of the source: active = growth inhibition above about 70%; inactive = the rest.

Key:
[1] = NCI Yeast Anticancer Drug Screen. Data for the rad50 strain (AID 155);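 note: 0% = growth of vehicle-only cultures of the same strain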; details: S. cerevisiae rad50 strain growth inhibition; at 50.0 µM; hits give high values
Method in brief: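 Cells are treated with compound, grown, and their growth is then scored against vehicle-only cultures of the same repair-deficient yeast strain.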

[2] = NCI Yeast Anticancer Drug Screen. Data for the mec2-1 strain (AID 157); details: S. cerevisiae mec2-1 strain, at 50.0 µM, hits give high values
Method in brief: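 Growth inhibition is read against vehicle-treated controls after compound exposure of the mec2-1 yeast strain, which is defective in DNA damage repair or cell cycle control.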

[3] = NCI Yeast Anticancer Drug Screen. Data for the sgs1 mgt1 strain (AID 161);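 note: 0% = growth of cultures given vehicle only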; details: S. cerevisiae sgs1 mgt1 strain, at 50.0 µM, hits give high values
Method in brief: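 Percent growth inhibition was derived by comparing compound-exposed mutant yeast with vehicle-exposed cultures. The strain carries alterations in DNA damage repair.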

[4] = NCI Yeast Anticancer Drug Screen. Data for the cln2 rad14 strain (AID 165);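 note: 0% = growth equal to vehicle treated cultures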; details: S. cerevisiae cln2 rad14 strain, at 50.0 µM, hits give high values
Method in brief: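 Growth inhibition, relative to vehicle-treated controls, is the read-out. The test organism is a yeast strain with defined genetic alterations, cln2 rad14.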

[5] = NCI Yeast Anticancer Drug Screen. Data for the bub3 strain (AID 167); details: S. cerevisiae bub3 mutant strain, at 50.0 µM, hits give high values
Method in brief: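 Part of a panel of yeast mutants defective in DNA damage repair or cell cycle regulation. Each strain is grown with compound, and inhibition is calculated relative to solvent-treated cultures.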

[6] = NCI Yeast Anticancer Drug Screen. Data for the mlh1 rad18 strain (AID 175); details: S. cerevisiae mlh1 rad18 strain growth inhibition; at 50.0 µM; hits give high values
Method in brief: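 Cells of a genetically altered yeast strain, deficient in DNA damage repair, were treated with compound. Their growth was then compared with that of vehicle-treated cultures to give inhibition.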

Measured: growth inhibition

O=NNc1cc(=O)[nH]c(=O)[nH]1
inactive: [1] 5.4% | [2] -4.5% | [3] -3.85% | [4] -39.2% | [5] -7.6% | [6] -6.5%

Clc1ccc(N2CCN(c3ccc(Cl)cc3)CC2)cc1
inactive: [1] -20.1% | [2] 1.45% | [3] -6.75% | [4] 1.25% | [5] -6.9% | [6] 6.05%

COC(=O)C(Cl)Cl
inactive: [1] 9.2% | [2] -17.1% | [3] -1.85% | [4] -47.9% | [5] -5.6% | [6] 14.1%

N=P(c1ccccc1)(c1ccccc1)c1ccccc1.[Cr+6].[N-]=C=S.[N-]=C=S.[N-]=C=S.[N-]=C=S.[NH2-].[NH2-]
inactive: [1] 3.95% | [2] -2.55% | [3] -3.6% | [4] -3.35% | [5] -2.1% | [6] 0%

CS/C([S-])=N/N=C\c1ccccn1.CS/C([S-])=N/N=C\c1ccccn1.[Ni+2]
inactive: [1] 14.7% | [2] -6.75% | [3] 17.2% | [4] -35.4% | [5] 2.45% | [6] -0.45%

CC(C)(C)C1=C(Br)C(Br)(C(C)(C)C)OP1(=O)c1ccccc1 (stereo not given)
inactive: [1] 7.9% | [2] 8.55% | [3] -22.9% | [4] 5.75% | [5] -5% | [6] -27.5%

CCN(CC)CCO
inactive: [1] -4.1% | [2] -4.9% | [3] -9.6% | [4] 7.05% | [5] 15.2% | [6] -23.6%

COc1cc2c(c(OC)c1O)-c1ccc(OC)c(=O)cc1[C@@H](NC(=O)C(F)(F)F)CC2
inactive: [1] 14.5% | [2] 28.3% | [3] -3.25% | [4] 15.7% | [5] 7.9% | [6] 11.3%

O=[N+]([O-])c1cccc2cccnc12
inactive: [1] -11.4% | [2] -13.8% | [3] 6.75% | [4] 4.2% | [5] 0.4% | [6] -1.75%

CCP(=S)(CC)P(=S)(CC)CC
inactive: [1] -1.35% | [2] -21.4% | [3] -14.6% | [4] -9.2% | [5] -11.8% | [6] 7.45%

COc1ccc(N)cc1N
inactive: [1] 6.8% | [2] 18.1% | [3] 5.5% | [4] -42.4% | [5] 25.5% | [6] 11.1%

COP1(=S)OCC2CCC[C@@H]2O1 (stereo not given in full)
inactive: [1] -19.5% | [2] -26.4% | [3] -33% | [4] 3.2% | [5] -21.9% | [6] -32.1%

C(#CP(c1ccccc1)c1ccccc1)c1ccccc1
active: [3] 74.8% | [5] 76.8% | [6] 85.5%
inactive: [1] 62.5% | [2] 34.5% | [4] 20.1%

C/C=C/CC1(CC)C(=O)NC(=O)NC1=O
inactive: [1] 16.9% | [2] 10.9% | [3] 11.8% | [4] 16.6% | [5] 2% | [6] 8.1%

COc1ccc2ccc([Se]c3ccc4ccc(OC)cc4c3)cc2c1
inactive: [1] -1.25% | [2] -22.4% | [3] -1.85% | [4] 4.45% | [5] 7.55% | [6] -1.1%

CN(C)c1cccc(NC2=NCCO2)c1
inactive: [1] -21.3% | [2] -24.5% | [3] -27.7% | [4] 7.35% | [5] -20.4% | [6] -14.6%

C1CCC(N2CSC3CCCCC32)CC1 (stereo not given)
inactive: [1] -0.65% | [2] -12.2% | [3] 4.35% | [4] -18.2% | [5] 16.2% | [6] 5.6%

NC1(C(=O)O)CCCC1
inactive: [1] -21.1% | [2] -21.9% | [3] -15.2% | [4] -63.8% | [5] -1.5% | [6] -28.1%

Cc1nnn[n-]1.N.N.N.N.N.[Cl-].[Co+3]
inactive: [1] 3.15% | [2] -6.95% | [3] -9.55% | [4] 2.4% | [5] -0.15% | [6] -16.5%

BrCC[N+]12CCCN1CCC2
inactive: [1] -7.95% | [2] -31.4% | [3] 3.25% | [4] 0.2% | [5] -7.05% | [6] -31.3%

N#Cc1ccc([N+](=O)[O-])cc1
inactive: [1] -1.15% | [2] 9.25% | [3] 1.7% | [4] 1.2% | [5] -43.8% | [6] -43.9%

CCC1(CCNC(=O)CCl)C(=O)NC(=O)NC1=O
inactive: [1] 3.05% | [2] -4.5% | [3] 6.8% | [4] -38.1% | [5] 4.55% | [6] -8.6%

Cn1c[n+](C)nn1
inactive: [1] -2.75% | [2] -12.8% | [3] -1.3% | [4] -29.1% | [5] -3.25% | [6] -18.2%

CC1N2C3(c4ccccc4)OC(c4ccccc4)(c4ccccc43)C12c1ccccc1 (stereo not given)
inactive: [1] 9.8% | [2] 13.2% | [3] 4.95% | [4] 31.9% | [5] 0.8% | [6] 4.05%

Nc1ccc([As](=O)(O)O)cc1C(=O)O
inactive: [1] -16.3% | [2] -18.8% | [3] -6.7% | [4] -11% | [5] 7.2% | [6] -2.3%

CC(C)NCC(O)c1ccc(Cl)c(Cl)c1 (stereo not given)
inactive: [1] -28.6% | [2] -40% | [3] -14% | [4] 7.25% | [5] -27.2% | [6] -33.8%

CC(=O)[O-].CC(=O)[O-].O=C(N/N=C/c1cc(Cl)cc(Cl)c1O)c1ccncc1.[Cu+2]
inactive: [1] 2.55% | [2] 2.75% | [3] 10.7% | [4] 51.1% | [5] -4.05% | [6] 9.85%

CC1=C(Cl)C=CP(=O)(Oc2ccccc2)C1 (stereo not given)
inactive: [1] 19.5% | [2] -14.4% | [3] -12.2% | [4] 29.2% | [5] -5.6% | [6] -8.15%

O=C1CN=C(c2ccccc2)c2ccncc2N1
inactive: [1] 4.15% | [2] 4.5% | [3] 12.6% | [4] 19.1% | [5] 5.35% | [6] 28.6%

Cc1ccc(NC(=O)c2cc3ccccc3cc2O)c(C)c1
inactive: [1] 17.1% | [2] -16.1% | [3] 20.7% | [4] 8.75% | [5] 17.9% | [6] 21.8%

O=C(c1ccccc1)C1NC1c1ccccc1 (stereo not given)
inactive: [1] 13.8% | [2] 39.4% | [3] 1.65% | [4] -16.6% | [5] 19.8% | [6] 10.2%

O=C1CCN(C2(c3ccccc3)CCCCC2)CC1
inactive: [1] 3.85% | [2] -4.1% | [3] 3.55% | [4] -5.1% | [5] -8.85% | [6] -1.35%

COc1cc2c(cc1OC)C13CCN4C=C5CCOC6CC(=O)N2C1C6C5CC43 (stereo not given)
inactive: [1] -25.4% | [2] -8.7% | [3] -12.7% | [4] 1.75% | [5] -60% | [6] 16.8%

N#CCC(=O)c1ccccc1
inactive: [1] 3.3% | [2] 29.9% | [3] -0.25% | [4] -20.7% | [5] -10.9% | [6] 1.4%

CC1OC(n2cc(C(N)=O)c3c(N)ncnc32)C(O)C1O (stereo not given)
inactive: [1] 19.4% | [2] 20.9% | [3] 3.75% | [4] 16.9% | [5] 14.2% | [6] 20.1%

COc1cc(C2c3cc4c(cc3OC(C)(O)C2C(C)=O)OCO4)cc(OC)c1OC (stereo not given)
inactive: [1] -10.2% | [2] -0.15% | [3] 3.9% | [4] -18.6% | [5] -1.1% | [6] -7.45%

C/C(=N\O)C(CN1CCCCC1)C(c1ccccc1)c1c(O)c2ccccc2oc1=O (stereo not given)
inactive: [1] 17.9% | [2] 2.05% | [3] 24.6% | [4] 28.6% | [5] 21.4% | [6] 26.9%

C=COC(N)=O
inactive: [1] 0.8% | [2] -2.7% | [3] 5.05% | [4] -0.9% | [5] 0.05% | [6] -8.15%

Cc1ccc(OP(=O)(Oc2ccc(C)cc2)Oc2ccc(C)cc2)cc1.Cc1ccc(OP(=O)(Oc2ccc(C)cc2)Oc2ccc(C)cc2)cc1.Cc1ccc(OP(=O)(Oc2ccc(C)cc2)Oc2ccc(C)cc2)cc1.Cc1ccc(OP(=O)(Oc2ccc(C)cc2)Oc2ccc(C)cc2)cc1.[Nd+3].[O-][Cl+3]([O-])([O-])O
inactive: [1] 34.4% | [2] 23.7% | [3] 37.8% | [4] 27% | [5] 52.8% | [6] 25.7%

NNC(=S)N/N=C(\C(=O)Nc1cccc(O)c1)C1C(=O)NC(=S)NC1=O
inactive: [1] -6.65% | [2] -10.6% | [3] -13.7% | [4] -0.05% | [5] 2.55% | [6] -17.9%
